B2AR arrestin ag: beta-arrestin recruitment by human beta2-adrenergic receptor ligands; P07550; HTLA Tango cells, beta-arrestin recruitment, luciferase luminescence, 18 h; Potency, µM (highest dose often 46.1 µM), hits mostly activators; 44,000 tested, under 10 active; AID 1347077;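 note: potency is the fitted concentration of half-maximal effect; 0% = DMSO and full agonism = EC100 isoproterenol or metaproterenol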
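Tango cells (recombinant beta2-AR, beta-arrestin, tTA-driven luciferase), 1500/well in DMEM 1% FBS, treated 18 h at 37 °C with compounds up to 46 µM; luciferin mix added, luminescence read after 15 min; %activity curves fitted and curve-classed.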
PTAP-TSG101 blk: blocks PTAP binding to human TSG101, validation; Q99816; Fluorescence polarization, FITC-PTAP peptide/Tsg101, 20 min; Potency, µM (doses to about 115 µM), hits mostly inhibitors; 44,000 tested, under 10 active; AID 1347069; note: potency is the fitted concentration of half-maximal effect; 0% is about no effect
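FITC-labeled PTAP peptide (50 nM final) binding to Tsg101 binding domain (10 uM final) read by fluorescence polarization after 20 min at r.t. in HEPES pH 7.5 buffer. Actives by CRC class, <25 µM.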
DRV1 agonist: agonists of human resolvin D1 receptor DRV1 (GPR32); O75388; CHO-K1 GPR32 beta-arrestin PathHunter luminescence, 90 min; zero percent set by DMSO-only wells; activation, % at 76.9 µM; 2.5% of 48,000 active;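 active = activation of at least 60% and not above a set upper limit, about 1 call in 100 departs from these limits; inconclusive = activation of 40% to 60%, or above that upper limit; inactive = activation under 40%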; note: 0% is about no effect
Target sequence (O75388 whole entry, looked up): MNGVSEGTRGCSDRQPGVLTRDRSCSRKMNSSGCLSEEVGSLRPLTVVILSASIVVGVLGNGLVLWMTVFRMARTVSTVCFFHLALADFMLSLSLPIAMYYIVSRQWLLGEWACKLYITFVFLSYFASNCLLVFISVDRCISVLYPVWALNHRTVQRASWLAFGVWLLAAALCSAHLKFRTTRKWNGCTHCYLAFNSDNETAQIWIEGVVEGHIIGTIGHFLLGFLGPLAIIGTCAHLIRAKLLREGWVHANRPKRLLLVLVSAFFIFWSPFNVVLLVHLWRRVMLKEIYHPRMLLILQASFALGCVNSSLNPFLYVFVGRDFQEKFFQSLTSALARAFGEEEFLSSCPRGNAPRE
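Engineered CHO-K1 line co-expressing GPR32-ProLink and EA-beta-arrestin. Compound treatment lasted 90 min at 37 °C. Luminescence was recorded after 1 h with substrate at ambient temperature, relative to DMSO basal wells.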
GALC G270D up: raises human GALC G270D mutant activity in cells | 145M-Twi-hGALC-G270D cells, HMU-beta-Gal fluorescence, 48 h | AID 1159614 | Potency, µM (series often up to 57.5 µM), actives largely listed as activators | 0.1% of 45,000 active; note: potency is the fitted concentration of half-maximal effect; 0% is about no effect; nearly all actives have a fitted effect of over 65% in size
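qHTS, 1536-well; 145M-Twi-hGALC-G270D cells (WT line also made) in DMEM/F12 + 10% FBS; compound incubation on live cells; HMU-β-gal 0.1 mM final, pH 5.2, NaTC; carbonate stop; fluorescence increase = enhanced residual activity.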
GALK inh: GALK (human) enzyme inhibition; recombinant GALK, Kinase-Glo ATP luminescence, 1 h; Potency, µM (doses to about 57.5 µM), for inactives: at the highest dose activity, negative = inhibition, hits mostly inhibitors; 44,000 tested, under 10 active; AID 1347072;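 note: plate controls were full GALK reaction for no effect and reaction lacking GALK for full effect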
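Compounds were pinned into ATP buffer, then GALK-galactose mix was added (final 5 nM enzyme, 35 uM ATP, 100 uM galactose, pH 8.0). After 1 h at room temperature, Kinase-Glo Plus was added and luminescence read.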
NTMT1 inhibitor: blocks human N-terminal methyltransferase 1 activity; NTMT1 MTase-Glo SAH luminescence, purified enzyme; Potency, µM (highest dose often 114 µM), without a hit: at the top dose activity change, negative = inhibition, hits mostly inhibitors; Q9BV86; 2.5% of 59,000 active;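 note: potency is the fitted concentration of half-maximal effect; plate controls were DMSO vehicle for no effect and no enzyme for full effect; nearly all actives have a fitted effect of over 65% in size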
Active calls of the source: *; i = inactive; ? = inconclusive; · = not tested or not shown; ! = repeats disagree; [ ] = another dose, or the depositor's remark. The list is not random: actives were taken first. Their share in the collection is about 3.6%. Unless noted, calls come from the whole dose curve; as a rule, active = well fitted curve in the direction sought with a large enough effect; inconclusive = small, poorly fitted or top-dose-only effect, or another doubt; inactive = no such curve, though single readings can be large; an effect the other way counts as inactive or inconclusive.

SMILES | B2AR arrestin ag | PTAP-TSG101 blk | DRV1 agonist | GALC G270D up | GALK inh | NTMT1 inhibitor
O=C1OC(c2ccc(O)c(S(=O)(=O)O)c2)(c2ccc(O)c(S(=O)(=O)O)c2)c2c(Br)c(Br)c(Br)c(Br)c21 | · | · | -5.8 | i | · | 79.4µM*
C[C@]12CC[C@@H]3c4ccc(OC(=O)N(CCCl)CCCl)cc4CC[C@H]3[C@@H]1CC[C@@H]2O | · | · | -0.2 | i | · | 22.4µM*
CCOC(=O)c1c(C(C#N)=CN)c2ccc(Cl)c(Cl)c2n1C | · | · | · | · | · | 79.4µM*
CCCCCCC1C(=O)O[C@H](C)[C@H](NC(=O)c2cccc(NC=O)c2O)C(=O)O[C@@H](C)[C@@H]1OC(=O)CC(C)C (some centres undefined) | · | · | · | · | · | 5.5%[57.5 µM]
ClC1=C(Cl)[C@]2(Cl)[C@@H]3[C@@H]4C[C@@H]([C@H]5O[C@@H]45)[C@@H]3[C@@]1(Cl)C2(Cl)Cl | · | · | 112.9* | i | · | 32.2%
c1cc2c(cc1C1OC[C@@H]3C(c4ccc5c(c4)OCO5)OC[C@H]13)OCO2 (some centres undefined) | · | · | · | · | · | -27.4%
Cc1cccc(-n2nc(C)c3c2NC(=O)CSC3c2ccccc2Cl)c1 (centres undefined) | i | i | 63.2* | i | 1.8% | 4.2%
COc1ccc2c(c[n+](C)c3c4cc5c(cc4ccc23)OCO5)c1OC | · | · | 66.5* | · | · | 4.6%
CS[C@]1(CO)C(=O)N2[C@H]3C(=CC=C[C@@H]3O)C[C@@]2(SC)C(=O)N1C | · | · | · | · | · | 12.6%[29.8 µM]
CCN1C[C@]2(COC)[C@H](O)C[C@H](OC)[C@]34[C@@H]5C[C@]6(O)[C@H](OC(=O)c7ccccc7)[C@@H]5[C@@](O)([C@H]([C@H](OC)[C@H]23)[C@@H]14)[C@@H](O)[C@@H]6OC | · | · | · | · | · | -14.8%[29.8 µM]
CO[C@H]1CCC(O[C@H]2C[C@H]([C@]3(C)CC[C@]4(C[C@H](O)[C@@H](C)[C@@H]([C@@H](C)C=C(C)C(=O)[C@H](C)C[C@H](C)C(=O)O)O4)O3)O[C@]3(O[C@@H]([C@H]4O[C@@](O)(CO)[C@H](C)C[C@H]4C)C[C@H]3C)[C@H]2C)O[C@H]1C (some centres undefined) | · | · | · | · | · | -1.3%[57.5 µM]
CC[C@@H](CO)NC(=O)[C@@H]1C=C2c3cccc4c3c(cn4C)C[C@H]2N(C)C1 | · | · | 0.2 | i | · | -25.0%[57.5 µM]
CCN(CC)C(=O)N[C@@H]1C=C2c3cccc4[nH]cc(c34)C[C@@H]2N(C)C1 | · | · | 63.6* | i | · | -13.2%[57.5 µM]
CN1C(=O)N(c2ccc(C#N)c(C(F)(F)F)c2)C(=O)[C@]1(CO)c1ccccc1 | · | · | · | · | · | -5.5%[57.5 µM]
C[C@]12C/C(=C/O)C(=O)C[C@@H]1CC[C@@H]1[C@@H]2CC[C@@]2(C)[C@H]1CC[C@]2(C)O | · | · | 89.0* | i | · | ?
CC1Oc2cc3c(-c4c(O)cc(O)c5c(O)c6c(cc45)OC(C)C(C)C6=O)c(O)cc(O)c3c(O)c2C(=O)C1C (centres undefined) | · | · | · | · | · | 17.8µM*
CN1C[C@H](CNC(=O)OCc2ccccc2)C[C@@H]2c3cccc4c3c(cn4C)C[C@H]21 | · | · | 79.5*! | i | · | -18.3%[57.5 µM]
N#Cc1cc2c(nc1SCC(=O)Nc1cccc(F)c1)C1CCN2CC1 | ? | i | 67.7* | i | -0.3% | -0.3%
Cc1c(P(=S)(c2ccccc2)c2ccccc2)[n+]2ccccc2n1C | · | · | · | · | · | 15.8µM*!
CC[C@H]1C[C@H]2[C@@H]3CCC4=CC(=O)CC[C@@H]4[C@H]3CC[C@]2(C)[C@H]1O | · | · | 18.8 | i | · | ?
C[C@@]12OC(=O)[C@]1([C@@H](O)[C@@H]1C=CCCC1)NC(=O)[C@@H]2CCCl | · | · | · | · | · | -14.8%
CC1(C)C(=O)N(c2ccc(C#N)c(C(F)(F)F)c2)C(=S)N1c1ccc(C(N)=O)c(F)c1 | · | · | · | · | · | 5.5%[57.5 µM]

Source: PubChem BioAssay
